Inconclusive results are not listed. The source made the active and inactive calls. Calls come from the whole dose curve.
% is set by controls: 0 for no effect and ±100 for the full control effect.

The nature of this assay: qHTS assay to identify small molecule agonists of the endoplasmic reticulum stress response signaling pathway - cell viability counter screen (AID 1159517). Note: nearly all actives have a fitted effect of over 50% in size. Particulars: ESRE-bla HeLa viability, CellTiter-Glo luminescence, 5 h; series mostly up to 61 µM. An excerpt:
U.S. Tox21 Program National Center for Advancing Translational Sciences [NCATS] NIH Chemical Genomics Center [NCGC] U.S. Environmental Protection Agency [EPA] National Institutes of Environmental Health Sciences [NIEHS] National Toxicology Program [NTP] U.S. Food and Drug Administration [FDA] Tox21 Assay Overview: Endoplasmic Reticulum (ER) plays an important role in cellular signaling, protein folding/maturation, stress response, lipid biosynthesis, calcium storage and release etc. Under stress conditions, proteins in ER misfold or unfold, and leading to the expression of ER stress responsive genes. ER stress has been associated with a variety of pathophysiological conditions such as cancer, inflammation, neurodegenerative diseases, diabetes, ischemic heart disease etc. To identify the compounds that induce ER stress response, an ER stress reporter cell line, CellSensor ESRE-bla HeLa (Life Technologies, Carlsbad, CA) containing a beta-lactamase reporter gene under control of the Endoplasmic reticulum Stress Response Element (ESRE) was used to screen Tox21 10K compound library. The cytotoxicity of the Tox21 compound library against the ESRE-bla HeLa cell line was tested in parallel by measuring cell viability using the CellTiter-Glo assay in the same wells.
Tox21 Assay Protocol Summary: ESRE-bla HeLa cells were dispensed at 1,500 cells/6 uL of assay medium per well into black wall/clear-bottom 1536-well plates using a Multidrop Combi (ThermoFisher Scientific, Waltham, MA) dispenser. After the assay plates were incubated at 37 C and 5% CO2 for an overnight, 23 nL of compounds dissolved in DMSO, positive controls or DMSO only was transferred to the assay plate by a Pintool station (Kalypsys, San Diego, CA). The assay plates were incubated at 37 C and 5% CO2 for 5 hr. One uL of LiveBLAzer B/G FRET substrate (Life Technologies) was added using a FRD (Flying Reagent Dispenser, Aurora Discovery, San Diego, CA) and the plates were incubated at room temperature for 2 hr. Fluorescence intensity (405 nm excitation, 460 nm and 530 nm emissions) was measured using an Envision plate reader (PerkinElmer, Shelton, CT). For cytotoxicity, 4 ul/well of CellTiter-Glo reagent was added into the assay plates using an FRD. After 30 min incubation at room temperature, the luminescence intensity was measured using a ViewLux plate reader (PerkinElmer).
In general terms: Quantitative high-throughput screening tests each substance at several concentrations.
Take `CC(=O)OC1CCCCC1C(C)(C)C` (stereo not given): the outcome was inactive.

Consider `COc1nc(N)nc2nc[nH]c12`, for which the result was inactive.

With `CC/C=C\CCOC(=O)c1ccccc1O`, the call was inactive.

As for `O=C1CCCCO1`, the outcome was inactive.

Take `COc1cc(/C=C/C(N)=O)cc(OC)c1OC`: the molecule was called inactive.

For `CCCCCCCCCOC(=O)c1ccccc1C(=O)OCCCCCCCCC`, the result was inactive.

Consider `CC12CCC(C1)C(C)(C)C2O` (stereo not given), for which the molecule was classed as inactive.

Regarding `O=C(NCN1CCOCC1)c1cnccn1`, the result was inactive.

Consider `[O-][n+]1cccc(/C(Cl)=N/OC[C@@H](O)CN2CCCCC2)c1`, for which the molecule was classed as inactive.

On to `C=CCCCCCCCC`, for which the molecule was called inactive.

As for `CCCC(=O)OCCC(C)CCC=C(C)C` (stereo not given), the result was inactive.

Take `CCCCCCCCCCOC(C)=O`: the molecule was classed as inactive.

As to `CC(C)OC(=O)OCOP(=O)(CO[C@H](C)Cn1cnc2c(N)ncnc21)OCOC(=O)OC(C)C`, the outcome was inactive.

As to `CSc1cnccn1`, the result was inactive.

Take `OCC1(CO)COCOC1`: the molecule was called inactive.

Turning to `O=C(CN1CCNCC1)NC1CCCCC1`, the molecule was called inactive.

As for `Fc1ccccc1`, the result was inactive.

Turning to `O=C=NCC1CCCC(CN=C=O)C1` (stereo not given), the molecule was called inactive.

Regarding `O=NN(CCCl)C(=O)NC1CCCCC1`, the result was inactive.

For the molecule `COS(=O)(=O)O`, the molecule was classed as inactive.

In the case of `CCn1cc(C(=O)O)c(=O)c2cnc(N3CCCC3)nc21`, the activity change, negative = cytotoxicity was -11.8% [at 6.95 µM] (inactive).

On to `CCCCOC(=O)[C@H](C)O`, for which the molecule was classed as inactive.

Turning to `CC1(C)Cc2cccc(N)c2O1`, the outcome was inactive.

In the case of `CN(C)CCOC(=O)C(c1ccccc1)C1(O)CCCC1` (stereo not given), the molecule was called inactive.

As to `CN(C)C(C)(C)CO`, the result was inactive.

Turning to `CC(C)NCC(O)c1ccc2ccccc2c1` (stereo not given), the call was inactive.

`CCC(C)C(=O)OCCc1ccccc1` (stereo not given): the outcome was inactive.

On to `CC(C)Cn1cnc2c1c(=O)n(C)c(=O)n2C`, for which the outcome was inactive.

Consider `CC(C)[C@H]1CC[C@H](C)C[C@@H]1O`, for which the molecule was classed as inactive.

`CCc1occc(=O)c1O`: the outcome was inactive.

Consider `O=C[O][Al]([O]C=O)[O]C=O`, for which the molecule was classed as inactive.

Take `CC(=O)OCC(=O)Nc1cc(C#N)cc(NC(=O)COC(C)=O)c1Cl`: the result was inactive.

Consider `C=CC(=O)CCCCC`, for which the molecule was classed as inactive.

In the case of `C=CC/C=C/C`, the call was inactive.

Take `Nc1nnnn1-c1ccccc1`: the molecule was classed as inactive.

For `c1ccc(-c2nn[nH]n2)cc1`, the outcome was inactive.

As for `Cc1ccccc1C(N)=O`, the molecule was called inactive.

Take `Cc1ccc(C(=O)O)cc1[N+](=O)[O-]`: the molecule was classed as inactive.

Regarding `O=C(O)CONC(=O)c1ccccc1`, the call was inactive.

Turning to `Cn1c(=O)c2[nH]c(Br)nc2n(C)c1=O`, the molecule was classed as inactive.

For the origin of these results see PubChem BioAssay (Tox21).
